Source: PubChem (National Center for Advancing Translational Sciences (NCATS))
The list is not random: actives were taken first. Their share in the collection is about 5.7%.
DRD3 antagonist – antagonists of human D3 dopamine receptor | P35462 | D3R cells, DiscoveRx beta-arrestin luminescence, antagonist mode; stronger effect = lower value | max response, negative = inhibition, % | 2.5% of 360,000 active | AID 652054; in the data active = max response below about -50%; inconclusive = no clear call, values can overlap the other calls; also: % is scaled to controls: 0 for no effect and ±100 for the full control effect
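Cells plated overnight at 1500 cells/well, then exposed to library compounds with dopamine controls for 90 minutes at 37 degrees C. DiscoveRx reagent added for 30–60 minutes at room temperature; luminescence read, quantitative HTS format.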
ClpP mod – qHTS Assay for Activators of ClpP; 1.9% of 340,000 active; ATP-dependent Clp protease proteolytic subunit (Bacillus subtilis (strain 168)), P80244; purified B. subtilis ClpP, FRET peptide cleavage, 20 min; Potency, µM (top dose mostly 57.5 µM), for inactives: at the top dose activity change, negative = active; AID 651965, 2013; active = well fitted falling curve with a large enough effect; inconclusive = small, poorly fitted or top-dose-only effect; inactive = no such curve, though single readings can be large or run the other way; also: potency is read from the fitted curve at half-maximal effect; the source files actives as falling curves though it sought activators and does not explain the sign; nearly all actives have a fitted effect of over 65% in size
Target sequence (P80244 whole entry, looked up): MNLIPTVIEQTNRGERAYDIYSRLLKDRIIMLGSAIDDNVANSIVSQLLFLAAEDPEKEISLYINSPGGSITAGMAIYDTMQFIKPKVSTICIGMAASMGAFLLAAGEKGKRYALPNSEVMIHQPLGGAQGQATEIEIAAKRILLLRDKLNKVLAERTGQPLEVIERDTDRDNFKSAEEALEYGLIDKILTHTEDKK
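Buffer: 100 mM Tris/HCl pH8, 100 mM KCl, 0.05% low protease BSA, 2.5% glycerol, 0.01% Tween-20. ClpP 10 microg/mL final; 20 min RT; delta FRET normalized to ADEP and DMSO controls.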
GLP-1R inv ag – inverse agonists of human GLP-1 receptor; HEK293 GLP-1R CRE-luciferase, luminescence, 24 h; GLP-1R form is constitutively active; AID 624417; Potency, µM (series often up to 38.3 µM), for inactives: at the top dose activity change, negative = inhibition, most hits filed as inhibitors; 1.6% of 410,000 active; P43220; also: potency is read from the fitted curve at half-maximal effect; % is scaled to controls: 0 for no effect and ±100 for the full control effect; nearly all actives have a fitted effect of over 55% in size
Target sequence (P43220 whole entry, looked up): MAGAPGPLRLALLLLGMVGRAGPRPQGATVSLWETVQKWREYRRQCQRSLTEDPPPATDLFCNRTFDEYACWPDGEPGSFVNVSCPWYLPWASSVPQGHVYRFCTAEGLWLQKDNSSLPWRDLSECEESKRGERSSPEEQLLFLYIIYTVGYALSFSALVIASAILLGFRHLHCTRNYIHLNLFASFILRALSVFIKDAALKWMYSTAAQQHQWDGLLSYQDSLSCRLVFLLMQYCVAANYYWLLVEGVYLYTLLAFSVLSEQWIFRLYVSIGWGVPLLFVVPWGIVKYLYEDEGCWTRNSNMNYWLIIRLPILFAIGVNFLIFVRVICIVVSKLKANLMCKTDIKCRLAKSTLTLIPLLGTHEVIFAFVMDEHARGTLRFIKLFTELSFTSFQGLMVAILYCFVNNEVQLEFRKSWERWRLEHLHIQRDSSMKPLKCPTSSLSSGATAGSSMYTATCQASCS
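Using stably transfected HEK293 (constitutively active GLP-1R, cAMP-luciferase reporter), compounds were incubated 24 hr and luciferase measured by luminescence.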
GLP-1R agonist – activates the human GLP-1 receptor | P43220 | HEK293 GLP-1R CRE-luciferase, luminescence, 4-6 h; cells express a hypersensitive GLP-1R form | Potency, µM (titrated, usually from 45.6 µM), for inactives: at the highest dose activation, hits mostly activators | 0.007% of 380,000 active | AID 624172; also: potency is read from the fitted curve at half-maximal effect; % of control where 0% means no effect
D3 ag – D3 dopamine receptor (human) agonism. P35462. D3R DiscoveRx beta-arrestin cells, luminescence, 90 min. max activation, %. 0.58% of 410,000 active; in the data active = max activation above about 30%; also: 0% is about no effect
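Agonist-mode cell screen: cells plated at 1500/well and incubated overnight at 37 °C, then exposed to library compounds for 90 min at 37 °C. Detection reagent was added for 30–60 min at room temperature, and luminescence was read.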
HEK293 tox – cytotoxic in the GLP-1 receptor inverse agonist counter-screen | HEK293 cAMP-luciferase reporter cells, luminescence, 24 h | Potency, µM (series often up to 38.3 µM), for inactives: at the highest dose activity change, negative = inhibition, usual class: inhibitors | 0.13% of 410,000 active | AID 624418;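 also: loss of luciferase light is scored as toxicity; potency is read from the fitted curve at half-maximal effect; % is scaled to controls: 0 for no effect and ±100 for the full control effect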
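Seeding density was 200 cells/uL; after overnight-length (12 h) culture, 23 nL compounds went on for 24 h at 37 °C. Readout used a luciferase detection reagent, luminescence taken after 12 min at room temperature.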
An asterisk follows results filed as active; ? = inconclusive; nt = not tested or not shown; [ ] = another dose, or the depositor's remark. Unless noted, calls follow the shape of the dose curve; as a rule, active = well fitted curve in the direction sought with a large enough effect; inconclusive = small, poorly fitted or top-dose-only effect, or another doubt; inactive = no such curve, though single readings can be large; an effect the other way counts as inactive or inconclusive.

SMILES | DRD3 antagonist | ClpP mod | GLP-1R inv ag | GLP-1R agonist | D3 ag | HEK293 tox
Cc1sc(NC(=O)c2ccco2)c(C(c2ccc(F)cc2)N2CCN(C)CC2)c1C (stereo not given) | -19 | -4% | 7.1µM* | 0% | -9 | ?
CCOc1cc(CNCCO)cc(Br)c1OCc1cccs1 | -14 | 0% | ? | -1% | -4 | 8%
CCOc1ccc(NC(=O)C2(c3cccs3)CCOCC2)cc1 | nt | -3% | 2% | nt | -2 | 2%
COc1cc(/C=N/NS(=O)(=O)c2ccc(C)cc2)ccc1OCc1cccc(C(=O)O)c1 | -10 | nt | 3.2µM* | -3% | 7 | -1%
COc1cccc(-c2nnc(-c3ccco3)o2)c1 | -25 | -1% | -11% | 4% | -3 | 7%
Cc1ccc(C)c(NC(=O)Cn2c(=O)n(CC(=O)NCCc3ccccc3)c(=O)c3ccccc32)c1 | nt | 0% | 3% | -2% | -11 | 0%
CC(=O)Nc1ccc(OC(C)=O)cc1 | nt | nt | nt | 3% | -8 | nt
CC(C)c1ccc(OCCCN2CCCC2)cc1 | ? | 1% | ? | -2% | -6 | 6%
O=C(c1ccccc1F)N1CCN(Cc2ccc3c(c2)OCO3)CC1 | -67* | -1% | -14% | -7% | -12 | 14%
COc1ccc(C(=O)NC(=S)Nc2ccc(CN3CCOCC3)cc2)cc1Br | 3 | -1% | 13µM* | -8% | -1 | ?
CC1(C)CC(=O)c2cc(-c3nc(-c4ccc(F)cc4)cs3)c(=O)[nH]c2C1 | nt | -10% | 6% | nt | -2 | 10%
Clc1ccc(-c2ccc(CN3CCCCC3)o2)cc1 | -106* | -4% | ? | 1% | -6 | 6%
CC(C)CC1NC(=O)N(CC(=O)Nc2ccc(OC(F)F)cc2)C1=O (stereo not given) | 14 | -2% | -17% | 1% | 1 | 0%
CC(C)(C)CNC(CO)C12CC3CC(CC(C3)C1)C2 (stereo not given) | -54* | -1% | -26% | -2% | -3 | 11%
CCOC(=O)c1cc(CC)sc1NC(=O)c1ccc(N2C(=O)CCC2=O)cc1 | 17 | 87% | 8% | 8% | 51* | -4%
COCC(C)NC(=O)NC(=O)c1ccc(Cl)cc1 (stereo not given) | -104* | -2% | 7% | 1% | -5 | 8%
Cc1ccc(Cn2ccn(Cc3ccccc3F)c(=O)c2=O)cc1 | nt | -1% | -10% | nt | -2 | 6%
CCC(C(=O)NCc1ccco1)N(C(=O)CNS(=O)(=O)c1ccc(C)cc1)c1ccccc1F (stereo not given) | -4 | nt | -20% | 2% | 4 | 13%
Cc1cc(C)cc(-n2c(SCC(=O)N3CCCCCC3)nc3c([nH]c4ccccc43)c2=O)c1 | nt | -4% | 4% | -2% | -2 | 3%
CC1(C)Cc2c(C#N)c(SCCOc3ccccc3)nc(N3CCOCC3)c2CO1 | 35 | ? | 13µM* | 2% | 4 | -21%
CCC(c1nnnn1C(C)(C)C)N1CCN(c2cc(Cl)ccc2C)CC1 (stereo not given) | -56* | ? | ? | -1% | -13 | 12%
Cc1ccc(/C=C/c2nnc(-c3cccs3)o2)cc1 | 6 | 8.9µM* | -28% | 4% | -5 | 5%
CCOc1ccc(OCC)c(-c2c(=O)n(OCc3ccc(C(C)(C)C)cc3)c3ccccc3[n+]2[O-])c1 | 11 | 1% | -2% | -5% | 52* | -10%
Cc1cccc(/C=N/c2sc3c(c2C(=O)OC(C)(C)C)CCN(C)C3)c1O | -5 | -8% | -19% | -1% | 4 | 0%
O=C1C=C(Nc2ccccc2)C(=O)c2ccccc21 | -5 | -2% | 0% | 25% | -5 | -9%
SMILES | DRD3 antagonist | ClpP mod | GLP-1R inv ag | GLP-1R agonist | D3 ag | HEK293 tox
O=C1NC[C@H](c2ccccc2)OC(=O)[C@@H](Cc2ccc(F)cc2)CC/C=C/C[C@@H]1CC(=O)N(CCO)Cc1ccccc1 | -70* | -1% | ? | -3% | -27 | nt
COc1ccc(Cn2c(CCC(=O)Nc3cc(OC)c(OC)c(OC)c3)nc3cccnc32)cc1 | nt | -1% | 11% | nt | -12 | -4%
Cc1ccc(S(=O)(=O)CCC(=O)OCC(=O)c2c[nH]c3ccccc23)cc1 | -13 | 2% | 8% | 3% | 33* | 2%
c1ccc(-n2nc3c(ccc4cnnc43)[nH]2)cc1 | -6 | 11µM* | 97% | -9% | 1 | 66%
Cn1c(=O)c2c(nc(SCCN3CCCCC3)n2C)n(C)c1=O | 21 | -1% | 9% | -1% | -1 | 0%
COC(=O)/C=C/c1cc(F)ccc1S(=O)(=O)Nc1ccccc1 | nt | -2% | nt | nt | nt | nt
Cc1cc(C)c(C)c(OCCCCN2CCCCC2)c1 | -55* | nt | 9% | -6% | -24 | 5%
CC(=NNC1=NCCN1)c1cn(C2=NCCN2)nc1C | -50* | -2% | 23% | -6% | -5 | -2%
Cc1ccc(N2CCN(C(C(=O)Nc3c(C)cccc3C)c3cccc(F)c3)CC2)cc1 (stereo not given) | 22 | -1% | 24% | nt | 2 | 3%
CCOc1ccc(CNC(=O)c2cc3c(s2)-c2ccccc2OC3)cc1 | nt | 4% | -28% | -2% | -4 | 4%
COc1ccc(CNC(=O)C2CCN(c3nnc(-n4cccc4CNc4ccc(C)cc4)s3)CC2)c(OC)c1 | nt | -1% | ? | nt | 13 | -11%
CN1CCN(C(=O)CC23CC4CC(CC(C4)C2)C3)CC1 | -78* | 0% | 1% | -6% | -4 | 11%
CCc1cc(C(=O)NNC(=O)CCN2CCN(c3ccccc3)CC2)sc1C | -63* | -1% | ? | -2% | 6 | -9%
COc1ccc(-n2cc(C(=O)Nc3cc(F)ccc3F)c3ccccc3c2=O)cc1 | nt | ? | ? | nt | -1 | 2%
CC(C)N(C)c1ncnc2c1ncn2[C@H]1CN(C2CCCC2)C[C@@H](CO)O1 | 0 | 1% | 26% | 3% | -6 | 7%
COc1ccc(-n2sc3c(c2=S)-c2cc(OC)ccc2NC3(C)C)cc1 | -11 | 1% | ? | -5% | 4 | -13%
COC(=O)c1sc2ccccc2c1NC(=O)c1ccc(S(=O)(=O)N2CCCCC2C)cc1 (stereo not given) | 14 | ? | ? | -2% | 8 | 7%
CCn1nc(-c2ccccc2)c(-c2ccccc2)c(C(=O)OCCOC)c1=O | nt | -2% | 15% | nt | 5 | 3%
Cc1nc2c(cc1N)nc(C)n2Cc1ccccc1 | -51* | -2% | 12% | 5% | -10 | 6%
Cc1ccc(C(=O)Nc2ncc3c(Cl)cccc3n2)cc1 | -4 | -3% | 7.1µM* | -33% | 1 | -24%
Cc1ccc(-n2ncc3c(NCCc4ccccc4)ncnc32)cc1 | nt | 4% | ? | nt | 9 | -9%
